Measurements as given in the supplement of paper PMC6411743.
± gives the standard deviation of the averaged measurements. Of roughly 6,200 targets only a part is listed; those with the largest changes were picked by preference.

Compound: Nc1ncnc2c1ncn2[C@@H]1O[C@H](COP(=O)(O)OP(=O)(O)NP(=O)(O)O)[C@@H](O)[C@H]1O [adenylyl imidodiphosphate]
Assay: NP40-soluble protein abundance relative to vehicle (solubility fold change) (ratio); higher = more soluble protein in presence of AMP-PNP
Method in brief: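 Each value is a fold change relative to the detergent-processed vehicle, calculated per replicate from vsn-normalised intensities. Jurkat crude lysate received eight concentrations (0.1 to 10 mM) for 10 min at room temperature and 3 min at 37 °C, then was solubilised in 0.8% NP40 with benzonase (60 min, 4 °C). The ultracentrifuged supernatant was TMT-labelled and run by LC-MS/MS in three independent experiments.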

UniProt Q6RI45, sequence (Q6RI45 whole entry): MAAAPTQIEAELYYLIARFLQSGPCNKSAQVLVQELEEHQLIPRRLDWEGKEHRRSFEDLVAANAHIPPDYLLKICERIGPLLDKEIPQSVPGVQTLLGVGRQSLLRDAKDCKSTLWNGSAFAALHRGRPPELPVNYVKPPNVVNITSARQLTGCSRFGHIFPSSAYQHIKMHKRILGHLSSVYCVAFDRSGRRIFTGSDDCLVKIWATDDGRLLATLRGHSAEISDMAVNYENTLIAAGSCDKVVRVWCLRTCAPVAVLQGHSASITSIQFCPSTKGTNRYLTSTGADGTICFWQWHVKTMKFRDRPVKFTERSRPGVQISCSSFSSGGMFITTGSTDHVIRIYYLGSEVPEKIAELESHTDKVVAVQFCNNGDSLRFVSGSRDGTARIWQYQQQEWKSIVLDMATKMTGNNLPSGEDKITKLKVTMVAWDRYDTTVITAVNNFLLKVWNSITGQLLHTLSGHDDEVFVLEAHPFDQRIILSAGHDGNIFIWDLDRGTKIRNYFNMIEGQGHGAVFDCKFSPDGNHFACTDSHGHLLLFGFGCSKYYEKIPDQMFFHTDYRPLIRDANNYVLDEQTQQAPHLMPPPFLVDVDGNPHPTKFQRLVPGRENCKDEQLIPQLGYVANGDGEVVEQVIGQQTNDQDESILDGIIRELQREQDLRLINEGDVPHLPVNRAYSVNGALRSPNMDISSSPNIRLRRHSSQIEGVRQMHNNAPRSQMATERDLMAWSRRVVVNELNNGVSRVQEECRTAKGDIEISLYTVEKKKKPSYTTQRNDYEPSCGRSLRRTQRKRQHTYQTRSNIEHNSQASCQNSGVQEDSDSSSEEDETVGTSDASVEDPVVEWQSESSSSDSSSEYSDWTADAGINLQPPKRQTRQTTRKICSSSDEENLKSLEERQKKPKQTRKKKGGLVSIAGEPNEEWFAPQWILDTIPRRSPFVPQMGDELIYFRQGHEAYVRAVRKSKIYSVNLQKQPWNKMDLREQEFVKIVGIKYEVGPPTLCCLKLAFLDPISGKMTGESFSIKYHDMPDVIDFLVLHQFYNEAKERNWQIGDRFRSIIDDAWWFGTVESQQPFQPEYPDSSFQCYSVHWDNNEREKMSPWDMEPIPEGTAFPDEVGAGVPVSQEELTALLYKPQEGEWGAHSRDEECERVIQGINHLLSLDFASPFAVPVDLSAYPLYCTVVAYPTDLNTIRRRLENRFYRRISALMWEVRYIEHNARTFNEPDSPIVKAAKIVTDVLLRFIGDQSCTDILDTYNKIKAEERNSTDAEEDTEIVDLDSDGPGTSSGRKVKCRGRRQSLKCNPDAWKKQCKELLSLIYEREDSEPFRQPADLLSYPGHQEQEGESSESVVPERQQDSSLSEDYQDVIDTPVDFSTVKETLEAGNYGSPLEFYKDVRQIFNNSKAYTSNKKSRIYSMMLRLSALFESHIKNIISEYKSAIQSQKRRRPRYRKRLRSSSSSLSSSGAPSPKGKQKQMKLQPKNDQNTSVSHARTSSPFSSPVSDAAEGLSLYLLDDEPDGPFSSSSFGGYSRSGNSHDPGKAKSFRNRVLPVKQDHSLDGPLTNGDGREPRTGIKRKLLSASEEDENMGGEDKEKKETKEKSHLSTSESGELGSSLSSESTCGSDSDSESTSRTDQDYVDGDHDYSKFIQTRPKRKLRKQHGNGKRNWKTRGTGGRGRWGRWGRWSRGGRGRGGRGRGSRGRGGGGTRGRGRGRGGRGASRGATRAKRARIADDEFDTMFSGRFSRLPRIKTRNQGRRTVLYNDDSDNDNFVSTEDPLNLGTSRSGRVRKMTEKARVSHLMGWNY
UniProt Q13371, sequence (Q13371 whole entry): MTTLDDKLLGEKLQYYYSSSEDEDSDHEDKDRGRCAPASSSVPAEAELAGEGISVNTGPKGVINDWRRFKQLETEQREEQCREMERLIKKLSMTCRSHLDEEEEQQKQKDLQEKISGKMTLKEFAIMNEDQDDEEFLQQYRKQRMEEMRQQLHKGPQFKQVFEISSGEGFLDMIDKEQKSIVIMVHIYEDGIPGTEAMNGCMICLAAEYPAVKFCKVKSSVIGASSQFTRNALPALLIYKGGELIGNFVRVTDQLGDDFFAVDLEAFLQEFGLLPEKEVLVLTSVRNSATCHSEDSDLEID
UniProt Q86U86, sequence (Q86U86 whole entry): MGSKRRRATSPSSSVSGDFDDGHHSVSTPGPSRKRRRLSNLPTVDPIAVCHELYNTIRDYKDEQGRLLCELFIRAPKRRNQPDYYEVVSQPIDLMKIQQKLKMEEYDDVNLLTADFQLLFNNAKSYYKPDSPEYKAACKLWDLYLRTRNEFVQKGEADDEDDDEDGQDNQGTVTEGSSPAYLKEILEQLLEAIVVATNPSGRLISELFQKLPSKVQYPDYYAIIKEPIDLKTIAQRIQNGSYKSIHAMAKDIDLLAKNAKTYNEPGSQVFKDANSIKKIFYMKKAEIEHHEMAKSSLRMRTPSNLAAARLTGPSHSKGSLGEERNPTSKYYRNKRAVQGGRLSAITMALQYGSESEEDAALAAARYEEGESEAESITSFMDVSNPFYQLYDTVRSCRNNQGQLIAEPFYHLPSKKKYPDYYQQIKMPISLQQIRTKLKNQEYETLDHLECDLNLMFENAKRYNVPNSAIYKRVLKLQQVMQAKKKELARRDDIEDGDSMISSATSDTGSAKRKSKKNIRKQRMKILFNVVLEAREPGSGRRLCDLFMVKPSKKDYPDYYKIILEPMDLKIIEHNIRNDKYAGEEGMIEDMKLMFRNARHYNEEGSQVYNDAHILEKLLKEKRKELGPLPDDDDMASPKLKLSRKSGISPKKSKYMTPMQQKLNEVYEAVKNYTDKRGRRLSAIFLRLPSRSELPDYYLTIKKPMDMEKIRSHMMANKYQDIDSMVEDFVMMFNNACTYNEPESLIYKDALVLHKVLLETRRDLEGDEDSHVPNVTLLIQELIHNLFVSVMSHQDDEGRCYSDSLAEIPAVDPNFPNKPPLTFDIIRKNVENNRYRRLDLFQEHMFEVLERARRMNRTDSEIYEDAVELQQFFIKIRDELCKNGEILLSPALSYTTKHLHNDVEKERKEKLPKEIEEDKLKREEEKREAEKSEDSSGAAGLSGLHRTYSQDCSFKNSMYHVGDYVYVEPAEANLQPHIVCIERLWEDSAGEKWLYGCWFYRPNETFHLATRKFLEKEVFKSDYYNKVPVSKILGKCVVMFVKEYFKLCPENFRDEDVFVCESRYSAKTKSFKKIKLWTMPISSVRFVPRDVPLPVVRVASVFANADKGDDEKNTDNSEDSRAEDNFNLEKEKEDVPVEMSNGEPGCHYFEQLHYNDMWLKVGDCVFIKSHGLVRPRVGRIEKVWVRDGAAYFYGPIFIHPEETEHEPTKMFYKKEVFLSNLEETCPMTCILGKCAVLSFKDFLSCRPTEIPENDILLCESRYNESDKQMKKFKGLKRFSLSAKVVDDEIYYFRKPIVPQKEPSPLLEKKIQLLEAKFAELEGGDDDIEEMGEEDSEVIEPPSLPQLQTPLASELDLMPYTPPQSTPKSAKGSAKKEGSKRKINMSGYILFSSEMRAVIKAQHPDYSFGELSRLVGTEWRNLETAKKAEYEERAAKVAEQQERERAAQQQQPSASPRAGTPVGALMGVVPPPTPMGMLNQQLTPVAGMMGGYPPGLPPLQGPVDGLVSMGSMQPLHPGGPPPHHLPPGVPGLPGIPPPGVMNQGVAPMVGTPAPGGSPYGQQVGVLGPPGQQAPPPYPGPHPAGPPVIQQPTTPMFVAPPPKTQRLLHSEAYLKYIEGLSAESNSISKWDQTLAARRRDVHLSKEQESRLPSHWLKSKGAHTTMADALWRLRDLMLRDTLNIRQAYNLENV
UniProt Q8NCL4, sequence (Q8NCL4 whole entry): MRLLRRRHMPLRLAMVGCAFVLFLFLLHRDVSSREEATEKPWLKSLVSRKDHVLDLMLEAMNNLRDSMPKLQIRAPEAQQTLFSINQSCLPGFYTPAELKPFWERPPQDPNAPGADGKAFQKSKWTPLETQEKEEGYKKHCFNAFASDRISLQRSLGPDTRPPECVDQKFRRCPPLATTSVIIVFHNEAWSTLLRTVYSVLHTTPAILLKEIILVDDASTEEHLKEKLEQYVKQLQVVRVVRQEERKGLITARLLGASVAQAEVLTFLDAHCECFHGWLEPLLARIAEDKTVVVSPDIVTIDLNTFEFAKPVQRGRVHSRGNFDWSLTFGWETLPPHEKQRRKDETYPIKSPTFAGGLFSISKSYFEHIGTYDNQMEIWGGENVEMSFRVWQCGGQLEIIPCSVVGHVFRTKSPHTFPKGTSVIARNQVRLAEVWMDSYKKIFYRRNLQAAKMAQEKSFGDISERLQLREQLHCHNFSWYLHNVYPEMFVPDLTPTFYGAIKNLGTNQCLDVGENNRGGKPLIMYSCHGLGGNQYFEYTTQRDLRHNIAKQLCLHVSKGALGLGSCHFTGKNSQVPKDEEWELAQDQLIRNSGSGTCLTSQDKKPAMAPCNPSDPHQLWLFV
UniProt Q13442, sequence (Q13442 whole entry): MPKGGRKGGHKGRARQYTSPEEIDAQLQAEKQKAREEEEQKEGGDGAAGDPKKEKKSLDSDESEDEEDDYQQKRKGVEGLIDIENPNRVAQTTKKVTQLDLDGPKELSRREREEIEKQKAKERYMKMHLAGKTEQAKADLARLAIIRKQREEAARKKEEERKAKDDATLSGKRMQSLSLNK
UniProt Q86VR2, sequence (Q86VR2 whole entry): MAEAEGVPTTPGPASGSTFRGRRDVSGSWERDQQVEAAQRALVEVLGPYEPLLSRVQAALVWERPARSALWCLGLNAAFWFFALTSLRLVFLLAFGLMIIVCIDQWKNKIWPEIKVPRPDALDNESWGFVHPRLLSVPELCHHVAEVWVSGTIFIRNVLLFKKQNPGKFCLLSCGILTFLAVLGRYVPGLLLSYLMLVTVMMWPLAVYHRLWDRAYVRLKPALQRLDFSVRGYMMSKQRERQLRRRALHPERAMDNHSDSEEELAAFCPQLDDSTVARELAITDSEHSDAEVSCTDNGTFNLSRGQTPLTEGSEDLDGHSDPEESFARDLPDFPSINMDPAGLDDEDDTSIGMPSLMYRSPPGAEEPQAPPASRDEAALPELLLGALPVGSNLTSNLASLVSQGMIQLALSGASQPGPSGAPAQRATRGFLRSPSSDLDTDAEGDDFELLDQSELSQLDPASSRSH

Target	NP40-soluble protein abundance (concentration: 1mM)	NP40-soluble protein abundance (concentration: 2mM)	NP40-soluble protein abundance (concentration: 4mM)	NP40-soluble protein abundance (concentration: 6mM)	NP40-soluble protein abundance (concentration: 8mM)	NP40-soluble protein abundance (concentration: 10mM)
PYCR2 (UniProt Q96C36)	0.98 ± 0.028	1.01 ± 0.051	0.997 ± 0.013	1.01 ± 0.011	0.9755 ± 0.0097	1 ± 0.032
UniProt Q86U86|Q86U86-8	1.051 ± 0.009	1.1 ± 0.014	1.15 ± 0.017	1.226 ± 0.008	1.29 ± 0.035	1.37 ± 0.09
UniProt Q8N122|Q8N122-3	1.01 ± 0.031	0.955 ± 0.021	0.985 ± 0.011	0.972 ± 0.013	0.967 ± 0.018	0.994 ± 0.034
UniProt Q8N3X1|Q8N3X1-2	1.04 ± 0.042	1.12 ± 0.093	1.21 ± 0.11	1.45 ± 0.15	1.49 ± 0.17	1.58 ± 0.24
GALNT6 (UniProt Q8NCL4)	1.005 ± 0.0084	0.9987 ± 0.0047	0.967 ± 0.011	1 ± 0.024	0.9866 ± 0.0025	1 ± 0.015
UniProt Q5F1R6|Q5F1R6-3	1.044 ± 0.0025	1.12 ± 0.041	1.123 ± 0.0067	1.11 ± 0.066	1.09 ± 0.019	1.11 ± 0.035
PDAP1 (UniProt Q13442)	1.07 ± 0.072	1.17 ± 0.026	1.13 ± 0.048	1.26 ± 0.093	1.24 ± 0.085	1.35 ± 0.12
LEO1 (UniProt Q8WVC0)	1.025 ± 0.006	1.04 ± 0.062	1.01 ± 0.029	1.02 ± 0.03	0.997 ± 0.016	1.02 ± 0.024
UniProt Q969T7|Q969T7-2	0.981 ± 0.054	0.95 ± 0.043	0.999 ± 0.029	0.966 ± 0.025	0.96 ± 0.042	0.963 ± 0.046
PRPF8 (UniProt Q6P2Q9)	0.989 ± 0.039	0.892 ± 0.15	0.979 ± 0.085	0.966 ± 0.098	1.05 ± 0.13	1.02 ± 0.16
UniProt Q14197|J3KS15	1 ± 0.1	0.952 ± 0.083	0.974 ± 0.087	0.95 ± 0.13	0.978 ± 0.14	0.953 ± 0.19
UniProt Q93073|Q93073-2	0.997 ± 0.026	1.01 ± 0.046	0.978 ± 0.039	0.996 ± 0.013	0.972 ± 0.024	0.971 ± 0.027
UniProt Q86UK7|Q86UK7-3|Q86UK7-2	1.03 ± 0.043	1.03 ± 0.022	1.07 ± 0.031	1.08 ± 0.038	1.1 ± 0.048	1.11 ± 0.07
PCGF5 (UniProt Q86SE9)	1.01 ± 0.043	1.01 ± 0.029	1.01 ± 0.065	0.967 ± 0.054	0.974 ± 0.039	0.945 ± 0.036
NSDHL (UniProt Q15738)	0.968 ± 0.04	0.892 ± 0.058	0.93 ± 0.022	0.953 ± 0.045	0.964 ± 0.036	0.923 ± 0.028
UniProt Q15084|Q15084-2|Q15084-3|Q15084-4|Q15084-5	0.949 ± 0.019	0.989 ± 0.021	0.9386 ± 0.0066	0.951 ± 0.032	0.92 ± 0.022	0.94 ± 0.047
FIG4 (UniProt Q92562)	1 ± 0.022	1.04 ± 0.024	1.06 ± 0.04	1.02 ± 0.024	0.9942 ± 0.0076	0.9926 ± 0.0034
TGFBRAP1 (UniProt Q8WUH2)	0.96 ± 0.042	0.89 ± 0.093	0.93 ± 0.048	0.895 ± 0.064	0.916 ± 0.047	0.889 ± 0.052
UniProt Q86VR2	0.989 ± 0.0052	0.966 ± 0.024	0.977 ± 0.025	0.976 ± 0.015	0.9994 ± 0.002	0.952 ± 0.01
PDCL (UniProt Q13371)	0.966 ± 0.026	0.973 ± 0.039	0.969 ± 0.056	0.932 ± 0.062	0.938 ± 0.083	0.928 ± 0.082
UniProt Q16698-2|Q16698	1.06 ± 0.085	1.11 ± 0.058	1.19 ± 0.08	1.21 ± 0.014	1.26 ± 0.041	1.25 ± 0.02
UniProt Q6RI45|Q6RI45-2|Q6RI45-3|Q6RI45-4|Q6RI45-5	0.999 ± 0.016	0.9969 ± 0.0018	0.986 ± 0.016	0.9818 ± 0.0045	1 ± 0.043	1 ± 0.022
UniProt Q6UN15|Q6UN15-3	1.03 ± 0.024	1.11 ± 0.062	1.059 ± 0.0078	1.07 ± 0.053	1.08 ± 0.034	1.15 ± 0.064
UniProt Q8WWW0|Q8WWW0-2	0.9981 ± 0.0063	0.996 ± 0.033	1.02 ± 0.018	1.03 ± 0.039	1.02 ± 0.029	1.03 ± 0.052
UniProt Q15599|Q15599-2	1.01 ± 0.046	1.05 ± 0.042	1.04 ± 0.035	1.05 ± 0.038	1.04 ± 0.038	1.03 ± 0.045
